In PubChem BioAssay (EPA / NIEHS):
Results filed as inconclusive are left out. The source made the active and inactive calls. The calls were made as follows, unless noted: active = hit-call score of the fitted dose curve at least 0.9, where 1 is the maximum; inactive = score below 0.9.

Assays:
[1] = read-out: Tissue Factor, F3 (gene 2152); test: BSK_LPS_TissueFactor: BioMAP Diversity Plus: LPS Assay for Tissue Factor Biomarker Activity (AID 2283084); details: primary human HUVEC with PBMC; actives raise or lower the signal
Method in brief: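 Compound was added to an endothelial cell/PBMC co-culture, and after 24 h tissue factor (CD142) was read by ELISA. Gain or loss of signal was fitted against a DMSO baseline, and parallel SRB staining (560 nm) tracked overt cytotoxicity.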

[2] = read-out: Tumor necrosis factor (Homo sapiens) (UniProt P01375); test: BSK_LPS_TNFa: BioMAP Diversity Plus: LPS Assay for Tumour Necrosis Factor alpha (TNFa) Biomarker Activity (AID 2283085); details: primary human HUVEC with PBMC; actives raise or lower the signal;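 as to AC50: TNFa protein level quantified by ELISA in the co-culture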
Method in brief: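 TNFa was quantified by ELISA in LPS-activated co-cultures of human endothelial cells and PBMC, 24 h post-dosing. Both increases and decreases versus DMSO were fitted.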

[3] = read-out: Vascular cell adhesion molecule 1 (VCAM1), VCAM1 (gene 7412); test: BSK_LPS_VCAM1: BioMAP Diversity Plus: LPS Assay for Vascular cell adhesion molecule 1 (VCAM1) Biomarker Activity (AID 2283086); details: primary human HUVEC with PBMC; actives raise or lower the signal
Method in brief: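 VCAM-1 quantified by ELISA in an LPS-activated co-culture of human endothelial cells and peripheral blood mononuclear cells, read 24 h post-treatment. Fitted in both directions versus DMSO; parallel SRB staining flags overt cytotoxicity.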

[4] = read-out: CD38, CD38 (gene 952); test: BSK_SAg_CD38: BioMAP Diversity Plus: SAg Assay for CD38 Biomarker Activity (AID 2283087); details: primary human HUVEC with PBMC; actives raise or lower the signal
Method in brief: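 CD38 quantified by ELISA (fluorescence) in a superantigen-activated endothelial cell–PBMC co-culture at 24 h post-dose. Activity fitted in both directions relative to DMSO; parallel SRB and Alamar Blue cytotoxicity read-outs.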

[5] = read-out: CD40, CD40 (gene 958); test: BSK_SAg_CD40: BioMAP Diversity Plus: SAg Assay for CD40 Biomarker Activity (AID 2283088); details: primary human HUVEC with PBMC; actives raise or lower the signal
Method in brief: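 CD40 is measured by fluorescence ELISA in an endothelial/PBMC primary human co-culture at 24 h post-dose. Fitting is bidirectional, DMSO baseline. Parallel SRB staining (560 nm) flags cytotoxicity.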

[6] = read-out: CD69, CD69 (gene 969); test: BSK_SAg_CD69: BioMAP Diversity Plus: SAg Assay for CD69 Biomarker Activity (AID 2283089); details: primary human HUVEC with PBMC; actives raise or lower the signal;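 as to AC50: cell surface CD69 protein quantified by ELISA with fluorescence detection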
Method in brief: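 Values derive from bidirectional fitting relative to DMSO vehicle. Cells: umbilical vein endothelium plus peripheral blood mononuclear cells, treated 24 h before fluorescent ELISA for CD69.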

[7] = read-out: Monocyte Chemoattractant Protein-1 (MCP1), CCL2 (gene 6347); test: BSK_SAg_MCP1: BioMAP Diversity Plus: SAg Assay for Monocyte Chemoattractant Protein-1 (MCP1) Biomarker Activity (AID 2283090); details: primary human HUVEC with PBMC; actives raise or lower the signal
Method in brief: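 Values derive from bidirectional fitting of ELISA-measured MCP1 against DMSO controls. Readings were taken 24 h after dosing human vascular endothelial cells co-cultured with peripheral blood mononuclear cells under superantigen stimulation.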

[8] = read-out: E-selectin (Homo sapiens) (UniProt P16581); test: BSK_SAg_Eselectin: BioMAP Diversity Plus: SAg Assay for Eselectin Biomarker Activity (AID 2283091); details: primary human HUVEC with PBMC; actives raise or lower the signal
Method in brief: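 Cell-surface E-selectin is read by ELISA at 24 h in the SAg co-culture of HUVEC and PBMC. Curves are fitted in both directions relative to DMSO. Parallel SRB total-protein staining tracks overt toxicity.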

[9] = read-out: Monokine induced gamma interferon (MIG), CXCL9 (gene 4283); test: BSK_SAg_MIG: BioMAP Diversity Plus: SAg Assay for Monokine induced gamma interferon (MIG) Biomarker Activity (AID 2283092); details: primary human HUVEC with PBMC; actives raise or lower the signal
Method in brief: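 Values reflect bidirectional fitting of ELISA-measured MIG against DMSO vehicle, taken 24 h after dosing of a co-culture of human umbilical vein endothelial cells and peripheral blood mononuclear cells.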

[10] = BSK_SAg_PBMCCytotoxicity: PBMC Cytotoxicity Assessment in the BioMAP Diversity Plus: SAg Assay (AID 2283093); details: primary human HUVEC with PBMC;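 also: PBMC viability measured as Alamar Blue reduction fluorescence at 546/580 nm; fitted both ways against DMSO so a hit may be loss or gain of signal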;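 as to AC50: PBMC superantigen activated with SEB plus TSST-1 one hour after compound addition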
Method in brief: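 Alamar Blue reduction (6 h, 546/580 nm) reports PBMC cytotoxicity after 90 h superantigen activation (SEB, TSST-1; 20 ng/mL final each) with 1 h compound pre-treatment. Gain or loss of signal fitted versus DMSO.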

[11] = read-out: Interleukin-8 (IL8), CXCL8 (gene 3576); test: BSK_SAg_IL8: BioMAP Diversity Plus: SAg Assay for Interleukin-8 (IL8) Biomarker Activity (AID 2283094); details: primary human HUVEC with PBMC; actives raise or lower the signal
Method in brief: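 ELISA readout of IL-8 from a superantigen-activated endothelial/PBMC primary human co-culture, taken 24 h post-dosing and fitted in both directions against DMSO; parallel SRB total-protein staining flags overt cytotoxicity.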

[12] = BSK_SAg_Proliferation: Cell Proliferation Assessment in the BioMAP Diversity Plus: SAg Assay (AID 2283095); details: primary human HUVEC with PBMC;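 also: relative cell number as total protein by SRB absorbance in sub-confluent culture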
Method in brief: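 Relative cell number in the endothelial cell/PBMC co-culture was quantified at 96 h by SRB staining (0.1% SRB, 10% TCA fixation, read at 560 nm). Curves were fitted in both directions relative to DMSO baseline.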

[13] = BSK_SAg_SRB: Viability Assessment in the BioMAP Diversity Plus: SAg Assay (AID 2283096); details: primary human HUVEC with PBMC;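 also: cells read one day after compound addition; hits may be either gain or loss of signal compared with DMSO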
Method in brief: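 This overt-cytotoxicity endpoint quantifies protein in human endothelial/PBMC co-cultures at 24 h using SRB absorbance (560 nm) after trichloroacetic acid fixation. Values reflect signal change from the DMSO negative control, fitted bidirectionally.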

[14] = target: human CYP2A6, CYP2A6 (gene 1548) (UniProt P11509); test: NVS_ADME_hCYP2A6: NovaScreen (NVS) CYP450-related Enzyme Activity (ADME) Assay for human CYP2A6 (AID 2283099; active = hit-call score of the fitted dose curve at least 0.9, where 1 is the maximum)
Chain of human CYP2A6, CYP2A6 (gene 1548) (P11509 whole entry, looked up): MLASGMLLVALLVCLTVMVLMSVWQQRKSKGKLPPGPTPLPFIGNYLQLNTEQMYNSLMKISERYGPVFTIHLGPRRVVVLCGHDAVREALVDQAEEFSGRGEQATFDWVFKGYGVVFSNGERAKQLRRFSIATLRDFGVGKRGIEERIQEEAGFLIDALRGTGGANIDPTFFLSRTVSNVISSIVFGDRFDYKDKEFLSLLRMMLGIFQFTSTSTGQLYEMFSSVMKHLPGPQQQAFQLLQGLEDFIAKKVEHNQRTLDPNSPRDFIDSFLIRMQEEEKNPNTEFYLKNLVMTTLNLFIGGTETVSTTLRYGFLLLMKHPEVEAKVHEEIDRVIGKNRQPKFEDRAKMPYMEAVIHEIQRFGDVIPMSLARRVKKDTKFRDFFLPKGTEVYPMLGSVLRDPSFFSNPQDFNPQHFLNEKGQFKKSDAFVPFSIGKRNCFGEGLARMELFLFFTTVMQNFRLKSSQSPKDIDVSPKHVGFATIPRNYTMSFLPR
Method in brief: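 Compounds screened at 10 uM (duplicate) and, if active, titrated to a 20 uM top concentration against insect-cell-expressed CYP2A6. Loss of fluorescent product signal after 0.5 h, relative to acetonitrile baseline, indicates inhibition.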

[15] = target: human CYP1A1, CYP1A1 (gene 1543) (UniProt P04798); test: NVS_ADME_hCYP1A1: NovaScreen (NVS) CYP450-related Enzyme Activity (ADME) Assay for human CYP1A1 (AID 2283100; active = hit-call score of the fitted dose curve at least 0.9, where 1 is the maximum)
Chain of human CYP1A1, CYP1A1 (gene 1543) (P04798 whole entry, looked up): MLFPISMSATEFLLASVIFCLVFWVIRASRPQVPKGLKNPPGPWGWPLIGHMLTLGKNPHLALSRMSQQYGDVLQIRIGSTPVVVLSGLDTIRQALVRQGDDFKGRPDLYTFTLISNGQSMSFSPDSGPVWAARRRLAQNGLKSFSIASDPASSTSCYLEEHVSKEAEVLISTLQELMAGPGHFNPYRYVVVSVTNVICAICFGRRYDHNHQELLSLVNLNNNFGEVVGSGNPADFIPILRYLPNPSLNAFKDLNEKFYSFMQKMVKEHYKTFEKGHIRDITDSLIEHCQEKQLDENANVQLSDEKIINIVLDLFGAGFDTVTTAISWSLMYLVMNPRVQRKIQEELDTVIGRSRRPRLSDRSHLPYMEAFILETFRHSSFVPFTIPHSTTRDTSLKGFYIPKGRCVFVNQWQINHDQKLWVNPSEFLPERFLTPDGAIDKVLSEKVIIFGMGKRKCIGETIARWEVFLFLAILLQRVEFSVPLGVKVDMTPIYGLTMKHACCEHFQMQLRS
Method in brief: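 Chemicals were first tested in duplicate at 10 uM, and those passing a 30% inhibition threshold were rerun as concentration series topping at 20 uM. Fluorescence read-out of recombinant enzyme turnover after 1 h, relative to acetonitrile.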

[16] = target: human CYP1A2, CYP1A2 (gene 1544) (UniProt P05177); test: NVS_ADME_hCYP1A2: NovaScreen (NVS) CYP450-related Enzyme Activity (ADME) Assay for human CYP1A2 (AID 2283102; active = hit-call score of the fitted dose curve at least 0.9, where 1 is the maximum)
Chain of human CYP1A2, CYP1A2 (gene 1544) (P05177 whole entry, looked up): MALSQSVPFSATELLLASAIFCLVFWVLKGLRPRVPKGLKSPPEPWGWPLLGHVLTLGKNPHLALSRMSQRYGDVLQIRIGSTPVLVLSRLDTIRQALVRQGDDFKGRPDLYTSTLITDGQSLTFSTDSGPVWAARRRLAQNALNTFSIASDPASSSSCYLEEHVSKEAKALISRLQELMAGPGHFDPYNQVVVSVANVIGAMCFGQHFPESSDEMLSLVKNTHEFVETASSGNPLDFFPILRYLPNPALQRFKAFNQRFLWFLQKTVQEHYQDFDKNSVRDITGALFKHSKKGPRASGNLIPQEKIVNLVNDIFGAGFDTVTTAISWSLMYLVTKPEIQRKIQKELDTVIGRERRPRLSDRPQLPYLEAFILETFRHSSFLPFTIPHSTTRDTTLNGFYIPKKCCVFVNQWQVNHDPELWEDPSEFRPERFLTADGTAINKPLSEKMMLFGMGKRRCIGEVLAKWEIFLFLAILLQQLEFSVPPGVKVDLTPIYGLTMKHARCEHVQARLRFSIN
Method in brief: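 Enzyme activity of insect-cell-expressed human CYP1A2 measured by fluorescence 0.5 h after compound addition, relative to acetonitrile. Compounds first tested in duplicate at 10 uM, actives followed up in concentration series.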

[17] = target: human CYP2D6, CYP2D6 (gene 1565) (UniProt P10635); test: NVS_ADME_hCYP2D6: NovaScreen (NVS) CYP450-related Enzyme Activity (ADME) Assay for human CYP2D6 (AID 2283107; active = hit-call score of the fitted dose curve at least 0.9, where 1 is the maximum)
Chain of human CYP2D6, CYP2D6 (gene 1565) (P10635 whole entry, looked up): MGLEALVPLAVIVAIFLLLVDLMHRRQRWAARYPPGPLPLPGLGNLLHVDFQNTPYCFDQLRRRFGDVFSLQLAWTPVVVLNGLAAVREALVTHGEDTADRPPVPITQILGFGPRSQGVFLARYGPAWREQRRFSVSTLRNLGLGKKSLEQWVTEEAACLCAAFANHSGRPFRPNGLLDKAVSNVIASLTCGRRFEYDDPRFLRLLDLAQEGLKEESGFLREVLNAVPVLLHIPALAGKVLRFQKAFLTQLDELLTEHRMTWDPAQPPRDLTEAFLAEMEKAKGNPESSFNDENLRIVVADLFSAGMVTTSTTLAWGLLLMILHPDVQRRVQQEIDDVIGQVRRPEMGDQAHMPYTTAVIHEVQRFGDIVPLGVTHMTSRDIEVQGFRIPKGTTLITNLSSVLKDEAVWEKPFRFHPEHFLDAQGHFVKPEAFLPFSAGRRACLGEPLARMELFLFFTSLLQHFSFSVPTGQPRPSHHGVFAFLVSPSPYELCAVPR
Method in brief: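 Fluorescence readout of recombinant CYP2D6 (insect-cell derived) activity after 1 h incubation with test chemical. Acetonitrile served as baseline, loss-of-signal direction. Single-concentration duplicate screening at 10 uM preceded concentration-response retesting.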

Measured: AC50

Chain of Tumor necrosis factor (Homo sapiens) (P01375 whole entry, looked up): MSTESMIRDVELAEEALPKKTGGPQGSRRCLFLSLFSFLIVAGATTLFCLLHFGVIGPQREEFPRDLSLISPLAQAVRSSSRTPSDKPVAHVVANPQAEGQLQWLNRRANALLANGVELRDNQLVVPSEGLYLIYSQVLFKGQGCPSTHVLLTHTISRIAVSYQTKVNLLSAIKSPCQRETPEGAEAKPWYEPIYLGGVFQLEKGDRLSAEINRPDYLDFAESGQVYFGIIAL
Chain of E-selectin (Homo sapiens) (P16581 whole entry, looked up): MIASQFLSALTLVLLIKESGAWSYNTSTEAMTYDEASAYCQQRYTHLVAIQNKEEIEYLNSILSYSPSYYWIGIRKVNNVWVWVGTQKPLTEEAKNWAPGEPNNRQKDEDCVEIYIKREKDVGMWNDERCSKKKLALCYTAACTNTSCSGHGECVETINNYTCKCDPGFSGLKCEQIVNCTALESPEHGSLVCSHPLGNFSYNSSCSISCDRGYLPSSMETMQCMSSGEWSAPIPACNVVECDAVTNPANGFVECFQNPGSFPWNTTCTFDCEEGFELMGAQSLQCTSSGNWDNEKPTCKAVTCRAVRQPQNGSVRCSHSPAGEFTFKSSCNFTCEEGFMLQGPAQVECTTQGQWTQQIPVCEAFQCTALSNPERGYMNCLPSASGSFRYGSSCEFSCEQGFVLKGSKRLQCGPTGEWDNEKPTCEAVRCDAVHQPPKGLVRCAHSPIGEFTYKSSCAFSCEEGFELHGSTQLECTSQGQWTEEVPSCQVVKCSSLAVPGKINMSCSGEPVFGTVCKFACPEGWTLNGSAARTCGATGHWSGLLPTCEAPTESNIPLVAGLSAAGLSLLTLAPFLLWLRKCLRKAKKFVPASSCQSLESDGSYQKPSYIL

CCCCCc1ccc(N)cc1
inactive: [1] | [2] | [4] | [5] | [6] | [7] | [8] | [9] | [10] | [11] | [12] | [13]
active: [3] 20 µM

CCN(Cc1cccc(S(=O)(=O)O)c1)c1ccc(C(=C2C=CC(=[N+](CC)Cc3cccc(S(=O)(=O)O)c3)C=C2)c2ccccc2S(=O)(=O)[O-])cc1
inactive: [1] | [2] | [3] | [4] | [5] | [6] | [7] | [8] | [9] | [11] | [13]
active: [10] 10 µM | [12] 9.61 µM

Clc1ccccc1C(c1ccccc1)(c1ccccc1)n1ccnc1
inactive: [14] | [16]
active: [1] 31.9 µM | [2] 32.9 µM | [3] 22.4 µM | [4] 25.9 µM | [5] 20 µM | [6] 24.3 µM | [7] 26.1 µM | [8] 14 µM | [9] 35.1 µM | [10] 33.1 µM | [11] 11.6 µM | [12] 9.32 µM | [13] 24.4 µM | [15] 2.68 µM | [17] 3.72 µM

CC(C)(O)c1ccc(CNC(=O)c2cccnc2Oc2ccc3nonc3c2)cc1
active: [2] 1.49 µM | [8] 1.4 µM
inactive: [1] | [3] | [4] | [5] | [6] | [7] | [9] | [10] | [11] | [12] | [13]

Cc1cc(F)ccc1-c1cc(N2CC[C@@H](O)[C@H]2CO)ncc1N(C)C(=O)C(C)(C)c1cc(C(F)(F)F)cc(C(F)(F)F)c1
active: [1] 12.9 µM | [2] 10.7 µM | [3] 11.2 µM | [4] 10.2 µM | [5] 9.9 µM | [7] 10.3 µM | [8] 10.2 µM | [9] 13.1 µM | [10] 7.85 µM | [11] 7.96 µM | [12] 5.7 µM | [13] 10.8 µM

CN(C[C@@H](CC[N+]12CCC(C3CCCCC3)(CC1)CC2)c1ccc(Cl)c(Cl)c1)C(=O)c1cc(C(F)(F)F)cc(C(F)(F)F)c1
active: [1] 25 µM | [2] 13.7 µM | [3] 31.3 µM | [4] 13.3 µM | [5] 20 µM | [6] 21.9 µM | [7] 17.1 µM | [8] 13.3 µM | [9] 27.8 µM | [10] 9.71 µM | [11] 13.9 µM | [12] 5.2 µM | [13] 26.9 µM | [15] 14.8 µM

CCO[Si](CCCNC(N)=O)(OCC)OCC
inactive: [1] | [2] | [3] | [4] | [5] | [7] | [8] | [9] | [10] | [11] | [12] | [13]
